Measured potencies and affinities stand elsewhere. The source made the active and inactive calls.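 How the source made its calls: active means Loss of cell signal with fitted half-effect dose at or below twice the top valid tested dose; inconclusive means Poor fit, or flat fit from -70 to -30 percent; inactive means Half-effect above limit, rising signal, or flat within 30 percent.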
Assay: viability loss in HEK293T cells – cell-based, cherry-picks, cytotoxicity control for HIV Vif inhibitor project, dose response (AID 652208);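 further: 0% = median neutral control wells and -100% = median staurosporine control wells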
Conditions: CellTiter-Glo luminescence, 24 h; series mostly up to 26 µM; activity change, negative = cytotoxicity: at the top concentration

Row | Compound | activity change, negative = cytotoxicity
1 | O=C(Cn1ncc2c3ccccc3n(Cc3cccc(Cl)c3)c2c1=O)N1CCC2(CC1)OCCO2 | -16.2% (inactive)
2 | CC(C)CC(NC(=O)C1CCCCC1)C(=O)N1CCC2(CC1)OCCO2 (stereo unspecified) | 3.21% (inactive)
3 | O=C(NC1(C(F)(F)F)Oc2ccc(Cl)cc2O1)N1CCC2(CC1)OCCO2 (stereo unspecified) | -0.948% (inactive)
4 | CN1CCc2nc3ccc(F)cc3c(C(N)=O)c2C1 | 4.45% (inactive)
5 | O=C(Cc1ccccc1)OCC(=O)c1ccc(F)cc1 | 6.43% (inactive)
6 | CC(Cc1ccc(O)cc1)NCC(O)c1cc(O)cc(O)c1 (stereo unspecified) | 6.1% (inactive)
